Only some compounds are listed: those with a hit (about 9.2% of all), similar ones and a draw of the others.
HPGD block = qHTS Assay for Inhibitors of HPGD (15-Hydroxyprostaglandin Dehydrogenase) | purified HPGD, NADH fluorescence kinetic, PGE2 substrate | Potency, µM, inactives show top-dose activity change, negative = inhibition, usual class: inhibitors | 150,000 tested, 4.3% active | AID 894, 2007; also: % is scaled to controls: 0 for no effect and ±100 for the full control effect
Target sequence (P15428 whole entry, looked up): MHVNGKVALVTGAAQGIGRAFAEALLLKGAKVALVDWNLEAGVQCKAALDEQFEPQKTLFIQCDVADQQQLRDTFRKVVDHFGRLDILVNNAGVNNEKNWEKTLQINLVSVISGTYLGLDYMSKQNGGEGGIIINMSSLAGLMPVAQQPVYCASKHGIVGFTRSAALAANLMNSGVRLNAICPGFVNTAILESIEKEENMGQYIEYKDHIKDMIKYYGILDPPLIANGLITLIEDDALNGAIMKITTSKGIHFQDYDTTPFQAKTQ
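20 nM HPGD preincubated 15 min at room temperature with compound in 50 mM Tris-HCl pH 8, 0.01% Tween 20. Started with 1 mM NAD+ and 30 uM prostaglandin E2; NADH fluorescence (360/450 nm) read 5 times over 30-s intervals, last minus first.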
LMNA splice mod = qHTS Assay for Modulators of Lamin A Splicing; HeLa LMNA splicing GFP/RFP minigene ratio, 48 h; Potency, µM (titrated, usually from 46.1 µM), inactives show top-dose ratio change, negative = inhibition, most hits filed as inhibitors; 200,000 tested, 0.01% active; AID 1487, 2009; active = well fitted inhibition curve with a large enough effect in the signal ratio, with a control signal flat, not every such curve was filed as active; inconclusive = small, poorly fitted or top-dose-only effect, or effect the other way, or a change in a side signal; the % refers to the signal ratio; also: % is scaled to controls: 0 for no effect and ±100 for the full control effect
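S3 HeLa cells stably expressing lamin A-EGFP splicing minigene plus DsRed2, 600 cells/well, 48 h compound exposure at 37C. Laser-scanning cytometry; analysed as GFP (500-530 nm)/RFP (575-640 nm) total intensity ratio; 0.5% DMSO vehicle.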
HTT aggregate = qHTS Multiplex Assay to Identify Dual Action Probes in a Cell Model of Huntington: Aggregate Formation (GFP) | PC12 HttQ103-GFP aggregates, Acumen cytometry, 40 h | Potency, µM (titrated, usually from 46.1 µM), for the others: at the highest dose activity change, negative = inhibition, most hits filed as inhibitors | 220,000 tested, 1.1% active; active = well fitted curve in the direction sought with a large enough effect; inconclusive = small, poorly fitted or top-dose-only effect, or another doubt; inactive = no such curve, though single readings can be large; an effect the other way counts as inactive or inconclusive; also: % is scaled to controls: 0 for no effect and ±100 for the full control effect; nearly all actives have a fitted effect of over 60% in size
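Using laser scanning cytometry, GFP-positive aggregates were counted after lysis of PC12 cells induced with 100 nM tebufenozide to express HTT exon 1 Q103–GFP. Compounds were tested in titration.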
HTT ATP protect = qHTS Multiplex Assay to Identify Dual Action Probes in a Cell Model of Huntington: Cytoprotection (ATP) | PC12 HTT-Q103 induced, cytoprotection, ATP luminescence, 40 h | Potency, µM (top dose mostly 56.4 µM), for the others: cytoprotection (ATP increase), most hits filed as activators | 230,000 tested, 0.14% active | AID 1471, 2008; active = well fitted curve in the direction sought with a large enough effect; inconclusive = small, poorly fitted or top-dose-only effect, or another doubt; inactive = no such curve, though single readings can be large; an effect the other way counts as inactive or inconclusive; also: % of control where 0% means no effect; nearly all actives have a fitted effect of over 45% in size
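PC12 cells with ecdysone-inducible HTT exon 1 Q103-GFP, induced with 100 nM tebufenozide and co-treated with library compounds in a dose series (1536-well, 1500 cells/well). Cytoprotection read as ATP content by ATPlite luminescence.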
ALDH1A1 inh = qHTS Assay for Inhibitors of Aldehyde Dehydrogenase 1 (ALDH1A1). Aldehyde dehydrogenase 1A1 (Homo sapiens), P00352. Purified ALDH1A1, NADH fluorescence, propionaldehyde substrate. Potency, µM (doses to about 75.3 µM), for the others: top-dose activity, negative = inhibition, hits mostly inhibitors. 220,000 tested, 7.3% active. AID 1030, 2008;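 also: plate controls were no enzyme wells and a reference inhibitor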
KDM4E inh = qHTS Assay for Inhibitors of Human Jumonji Domain Containing 2E (JMJD2E); JMJD2E catalytic domain, FDH-coupled NADH fluorescence (FDH is formaldehyde dehydrogenase); Potency, µM (series often up to 57.1 µM), without a hit: at the highest dose activity change, negative = inhibition, most hits filed as inhibitors; 230,000 tested, 1.6% active; AID 2147, 2009;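 also: 0% = wells with enzyme and -100% = buffer wells without enzyme; nearly all actives have a fitted effect of over 50% in size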
Target sequence (B2RXH2 1-337 limits assumed): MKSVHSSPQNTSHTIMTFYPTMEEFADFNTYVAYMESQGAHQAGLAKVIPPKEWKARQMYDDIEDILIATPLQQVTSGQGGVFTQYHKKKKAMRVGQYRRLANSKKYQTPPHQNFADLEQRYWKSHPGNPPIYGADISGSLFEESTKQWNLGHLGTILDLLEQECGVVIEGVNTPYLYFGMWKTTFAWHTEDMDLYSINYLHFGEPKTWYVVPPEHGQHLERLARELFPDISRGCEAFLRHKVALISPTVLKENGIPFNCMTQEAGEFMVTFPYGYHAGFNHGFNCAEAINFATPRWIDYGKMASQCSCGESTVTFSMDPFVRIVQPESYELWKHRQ
Numbers without * were called inactive; ! = not active in a repeat; [ ] = another dose, or the depositor's remark. Unless noted, calls follow the shape of the dose curve; as a rule, active = well fitted inhibition curve with a large enough effect (not every such curve was filed as active); inconclusive = small, poorly fitted or top-dose-only effect, or another doubt; inactive = no such curve, though single readings can be large or run the other way. Potency is read from the fitted curve at half-maximal effect.

Results for COC(=O)[C@H](COC(C)(C)C)NC(=O)O[C@@H]1C(=O)c2cc(OC)ccc2O[C@H]1c1ccc(OC)c(Br)c1 ?
HPGD block: -24%; HTT ATP protect: -31%; ALDH1A1 inh: inconclusive; KDM4E inh: inconclusive

How did Cc1ccc(CNC(=O)c2cc(C)nc3c2c(C)nn3-c2ccc(C)cc2)cc1 do in these assays?
LMNA splice mod: 8%[46 µM]

How did Cc1ccc(-c2cc(C(=O)N/N=C/C=C/c3ccccc3)n[nH]2)s1 do in these assays?
HPGD block: 32µM*; LMNA splice mod: inconclusive; HTT aggregate: 20%; HTT ATP protect: 7%[10 µM]; ALDH1A1 inh: inconclusive; KDM4E inh: inconclusive

How did CCOc1ccc(C(=O)NCCc2sc(-c3ccc(F)cc3)nc2C)cc1 do in these assays?
LMNA splice mod: 28%[46 µM]

How did C[C@@H](Oc1ccc(Oc2cnc3ccc(Cl)cc3n2)cc1)C(=O)O do in these assays?
HPGD block: 18µM*; LMNA splice mod: inconclusive; ALDH1A1 inh: inconclusive; KDM4E inh: -1%

What do the screens show for `CC(=O)NC1C(=O)Nc2c1cccc2C(F)(F)F` (stereo unspecified)?
HPGD block: -5%; LMNA splice mod: -1%; HTT aggregate: -16%; HTT ATP protect: -2%; ALDH1A1 inh: 0.28µM*; KDM4E inh: -1%

What do the screens show for `CCOc1ccc(NC(=S)NNC(=S)Nc2cccc(C(F)(F)F)c2)cc1`?
HTT aggregate: -7%[9.22 µM]; HTT ATP protect: -4%[10 µM]; ALDH1A1 inh: 1.3µM*; KDM4E inh: -16%

How did O=C(c1cccc(F)c1)N1CCC[C@@]2(CCN(c3ncccn3)C2)C1 do in these assays?
HPGD block: -18%; HTT ATP protect: inconclusive; ALDH1A1 inh: inconclusive

How did c1ccc2c(c1)CCN2CCN1CCc2ccccc21 do in these assays?
HPGD block: -15%; LMNA splice mod: 1%; HTT aggregate: 8%; HTT ATP protect: -13%; ALDH1A1 inh: 40µM*; KDM4E inh: -12%

What do the screens show for `COc1ccc(O)c(/C=N/NC(=O)c2ccc(CSc3nc(C)cc(C)n3)cc2)c1`?
HPGD block: -9%; LMNA splice mod: inconclusive; HTT aggregate: 5.6µM*; HTT ATP protect: -10%[10 µM]; ALDH1A1 inh: inconclusive; KDM4E inh: inconclusive

How did COc1ccc(C(=O)Nc2nnc(S(=O)(=O)N(C)c3ccc(Cl)cc3)s2)cc1OC do in these assays?
LMNA splice mod: -19%[46 µM]

How did Cc1ccc(NC(=O)c2cc(NC(=O)C3CC=CCC3C(=O)O)ccc2N2CCOCC2)cc1Cl (stereo unspecified) do in these assays?
HPGD block: -8%; LMNA splice mod: 3%; HTT aggregate: 21%; HTT ATP protect: -1%; ALDH1A1 inh: 1.8µM*; KDM4E inh: -2%

What do the screens show for `Cc1nc(NS(=O)(=O)c2ccccc2)sc1NC(=O)OCCN(C)C`?
HPGD block: -4%; LMNA splice mod: 1%; HTT aggregate: -2%; HTT ATP protect: 1%; ALDH1A1 inh: 14µM*; KDM4E inh: -3%

How did Cc1cc(C)c(C(=O)CSc2nc3ccccc3c(=O)[nH]2)cc1C do in these assays?
LMNA splice mod: inconclusive; HTT aggregate: 2%; HTT ATP protect: -40%; ALDH1A1 inh: inconclusive; KDM4E inh: -1%

How did COc1cc2c(cc1OC)C(c1ccc(-c3ccc(Cl)cc3Cl)o1)=NCC2 do in these assays?
HPGD block: -4%; LMNA splice mod: inconclusive; HTT aggregate: 14µM*; HTT ATP protect: -104%; ALDH1A1 inh: 1%; KDM4E inh: -2%

What do the screens show for `Cn1c(=O)c2c(nc(SCC(=O)c3ccccc3F)n2C)n(C)c1=O`?
HTT aggregate: -10%[9.22 µM]; HTT ATP protect: -18%[10 µM]; ALDH1A1 inh: 18µM*; KDM4E inh: 0%

What do the screens show for `Cc1ccc(NS(=O)(=O)c2cccc([N+](=O)[O-])c2)nc1`?
LMNA splice mod: -9%[46 µM]; HTT aggregate: 0%; HTT ATP protect: 17%[10 µM]; ALDH1A1 inh: 11µM*; KDM4E inh: inconclusive

How did Cc1cc(/C=N/NC(=O)C(=O)NCc2ccccn2)c(C)n1-c1ccccc1 do in these assays?
HPGD block: 2%; LMNA splice mod: -1%; HTT aggregate: 3%; HTT ATP protect: -3%[10 µM]; ALDH1A1 inh: 11µM*; KDM4E inh: -1%

What do the screens show for `COc1ccc(CNc2ncnc3c2nnn3C)cc1`?
LMNA splice mod: -2%[46 µM]

What do the screens show for `CCCc1cc(C(=O)Nc2sc(C(C)=O)c(C)c2C(=O)OCC)no1`?
HPGD block: inconclusive; LMNA splice mod: -18%; HTT aggregate: -4%; HTT ATP protect: -1%[10 µM]; ALDH1A1 inh: 25µM*; KDM4E inh: 5%

How did COc1cccc(-c2cc(C(=O)N3CCc4ccccc4C3)no2)c1 do in these assays?
HPGD block: 20µM*; LMNA splice mod: -14%; HTT aggregate: -15%; HTT ATP protect: 20%[10 µM]; ALDH1A1 inh: inconclusive; KDM4E inh: -9%

How did O=C(CCN1CCC(c2cccs2)=N1)c1cccs1 do in these assays?
LMNA splice mod: inconclusive; HTT aggregate: -17%[9.22 µM]; HTT ATP protect: 8%[10 µM]; ALDH1A1 inh: 3.2µM*; KDM4E inh: -8%

Results for COc1ccc(N=C2S/C(=C\c3ccc(N4CCOCC4)o3)C(=O)N2CCc2c[nH]c3ccccc23)cc1 ?
HPGD block: inconclusive; LMNA splice mod: inconclusive; HTT aggregate: -9%[9.22 µM]; HTT ATP protect: -99%; ALDH1A1 inh: 8.9µM*; KDM4E inh: -9%

Results for CC1=Nc2ccccc2N=C(NC(=O)CN2CCN(c3ccccc3)CC2)C1c1ccccc1 (stereo unspecified) ?
HTT aggregate: -6%[9.22 µM]; HTT ATP protect: 14%[10 µM]; ALDH1A1 inh: 0.89µM*; KDM4E inh: 2%

What do the screens show for `C=Cc1cccc(C)c1`?
HPGD block: 1%; HTT ATP protect: -27%; ALDH1A1 inh: 6%

Results for CCOC1=NN(c2ncc(C(F)(F)F)cc2Cl)C(=O)/C1=C/N(C)C ?
HTT aggregate: -14%; HTT ATP protect: -4%; ALDH1A1 inh: 1%; KDM4E inh: -1%

How did CCOC(=O)N1CCC(n2c(SCC(=O)NCc3ccccc3)nc3ccccc3c2=O)CC1 do in these assays?
HPGD block: 3%; LMNA splice mod: 1%; HTT aggregate: -19%; HTT ATP protect: -8%; ALDH1A1 inh: -9%; KDM4E inh: -1%
